# Results: PubChem BioAssay (NCATS)
# A number with no mark means an inactive call. Inconclusive results are not listed. Entries that show only a call come without a potency. The source made the active and inactive calls. Calls come from the whole dose curve; as a rule, active = well fitted curve in the direction sought with a large enough effect; inconclusive = small, poorly fitted or top-dose-only effect, or another doubt; inactive = no such curve, though single readings can be large; an effect the other way counts as inactive or inconclusive.
# Columns and labels:
# [1] = biological target: Calcium and integrin-binding protein 1 (Homo sapiens) (UniProt Q99828); test: Primary qHTS for Identification of Calcium Integrin Binding Protein 1 (CIB1) Competitor (AID 1508620);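 note: GST tagged CIB1 binding a fluorescein labelled alphaIIb integrin peptide tracer; top concentration of the series differs between compounds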
# Calcium and integrin-binding protein 1 (Homo sapiens), sequence (Q99828 whole entry, looked up): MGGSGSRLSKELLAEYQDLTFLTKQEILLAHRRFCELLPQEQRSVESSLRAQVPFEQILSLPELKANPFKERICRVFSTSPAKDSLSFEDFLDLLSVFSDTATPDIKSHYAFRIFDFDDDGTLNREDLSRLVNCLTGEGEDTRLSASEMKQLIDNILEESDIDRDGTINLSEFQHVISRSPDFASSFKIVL
# In short: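 CIB1-GST (1 uM final) and compound incubated 15 min at room temperature before adding FITC-alphaIIb peptide tracer (100 nM final). Competition for binding read by fluorescence polarization (ex 480, em 540) after another 15 min at room temperature.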
# [2] = biological target: Calcium and integrin-binding protein 1 (Homo sapiens) (UniProt Q99828); test: Confirmatory qHTS for Identification of Calcium Integrin Binding Protein 1 (CIB1) Competitor (AID 1508617); note: nearly all actives have a fitted effect of over 65% in size
# In short: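 FP competition: CIB1-GST (1 uM final) in 5 mM HEPES pH 7.4, 125 mM NaCl, 5 mM CaCl2, 0.01% Tween20 preincubated 15 min RT with compounds (up to 114 uM), then FITC-alphaIIb peptide (100 nM), 15 min RT; Ex 480/Em 540.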
# [3] = Validation qHTS assay for inhibitors of Activation Induced Cytidine Deaminase (AID): UDG Counterscreen signal (AID 1347427)
# In short: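 Fluorescence at 560 nm excitation, 665 nm emission reports UDG signal after 250 mM NaOH (2x) addition and 30 min. Enzymes (AID 1 uM, UDG 2 U/mL, at 4/3x) preincubated 10 min with compound, then 4 h with 4x 250 nM DJC20/DJC23 substrate at room temperature.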
# [4] = biological target: Single-stranded DNA cytosine deaminase (Homo sapiens) (UniProt Q9GZX7); test: Validation qHTS assay for inhibitors of Activation Induced Cytidine Deaminase (AID): AID signal (AID 1347429)
# Single-stranded DNA cytosine deaminase (Homo sapiens), sequence (Q9GZX7 whole entry, looked up): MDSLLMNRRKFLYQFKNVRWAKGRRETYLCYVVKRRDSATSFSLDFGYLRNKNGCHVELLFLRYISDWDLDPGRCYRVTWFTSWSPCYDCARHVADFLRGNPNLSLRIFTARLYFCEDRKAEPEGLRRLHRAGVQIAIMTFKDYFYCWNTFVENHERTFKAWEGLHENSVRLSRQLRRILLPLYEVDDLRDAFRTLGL
# In short: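 AID+UDG coupled FRET deamination; cpds up to 114 uM final; DJC20/DJC23 substrate, 4 hr RT; NaOH stop, 30 min RT; read Ex 540/Em 590.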
# [5] = Primary qHTS for small molecule stabilizers of the endoplasmic reticulum resident proteome: Secreted ER Calcium Modulated Protein (SERCaMP) assay (AID 1508630); note: potency is the fitted concentration of half-maximal effect
# In short: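 The SH-SY5Y reporter protocol was run at 3 concentrations up to 38.3 uM (primary) or 11 concentrations (follow-up): 16 h compound, 100 nM thapsigargin for 4 h, then extracellular luciferase luminescence.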
# [6] = Counterscreen qHTS for small molecule stabilizers of the endoplasmic reticulum resident proteome: GLuc-NoTag assay (AID 1508627);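 note: SH-SY5Y cells given compound then 100 nM thapsigargin to empty ER calcium; series mostly up to about 76 µM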
# In short: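 Counterscreen line: SH-SY5Y-GLuc-NoTag cells, treated with compound 19 hr before a 4 hr, 100 nM thapsigargin calcium depletion. Secreted Gaussia luciferase in the medium was measured by luminescence after coelenterazine was added (0.07x final), with cells unlysed.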
# [7] = Confirmatory qHTS for small molecule stabilizers of the endoplasmic reticulum resident proteome: Secreted ER Calcium Modulated Protein (SERCaMP) assay (AID 1508628); note: series mostly up to about 76 µM; nearly all actives have a fitted effect of over 40% in size
# In short: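 GLuc-SERCaMP-expressing SH-SY5Y cells, pretreated 16 h with compound, are challenged with thapsigargin to empty ER calcium stores; after 4 h, coelenterazine is added directly to the medium and luminescence is imaged.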
# [8] = Cell Viability qHTS for small molecule stabilizers of the endoplasmic reticulum resident proteome (AID 1508629); conditions: cell viability counter-screen, 100 nM thapsigargin for final 4 h;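 note: human SH-SY5Y neuroblastoma cells carrying the GLuc-SERCaMP reporter; compound exposure about 46 h in total before the viability read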
smiles,measurement,setting,value
C=C1[C@H](n2cnc3c(=O)[nH]c(N)nc32)C[C@H](O)[C@H]1CO,Potency,[1],inactive
CN(C)CCCNC(=O)c1ccc(-c2cc(O)c3ncccc3c2)cc1,Potency,[2],inactive
same,Potency,[1],inactive
C[C@H]1O[C@@H](n2cc(F)c(=O)[nH]c2=O)[C@H](O)[C@H]1O,outcome,[3],inactive
same,outcome,[4],inactive
same,Potency,[1],inactive
same,Potency,[5],inactive
CNC(=O)c1cc(COc2nnc(Nc3ccc(Cl)cc3)c3ccoc23)ccn1,Potency,[1],inactive
C[C@@H](N)c1ccc(C(=O)Nc2ccnc3[nH]ccc23)cc1,Potency,[1],inactive
same,Potency,[5],inactive
NS(=O)(=O)c1cc(Cl)c(Cl)c(S(N)(=O)=O)c1,Potency,[1],inactive
same,Potency,[6],inactive
same,Potency,[7],inactive
same,max response,[8],21%
c1ccc(-c2oc3ncnc(NC[C@@H]4CCCO4)c3c2-c2ccccc2)cc1,Potency,[1],inactive
CCCCC(F)(F)[C@@]1(O)CC[C@H]2[C@H](CC(=O)[C@@H]2CCCCCCC(=O)O)O1,Potency,[1],inactive
CC1=C(C(=O)Nc2cc3cn[nH]c3cc2F)C(c2ccc(C(F)(F)F)cc2)CC(=O)N1 (configuration not stated),Potency,[1],inactive
CO[C@H]1/C=C\O[C@@]2(C)Oc3c(C)c(O)c4c(O)c(c5c(nc6cc(C)ccn65)c4c3C2=O)NC(=O)C(C)=CC=C[C@H](C)[C@H](O)[C@@H](C)[C@@H](O)[C@@H](C)[C@H](OC(C)=O)[C@H]1C,Potency,[1],inactive
CC[C@H](C=C[C@@H](C)[C@H]1CC[C@H]2[C@@H]3CC=C4C[C@@H](O)CC[C@]4(C)[C@@H]3CC[C@]12C)C(C)C,Potency,[1],inactive
COc1ccc(C=CC(=O)Nc2ccccc2C(=O)O)cc1OC,Potency,[1],inactive
CO[C@H]1O[C@@H]2O[C@@]3(C)CC[C@@H]4[C@@H](C)CC[C@@H]([C@H]1C)[C@@]24OO3,Potency,[1],inactive
O=C(Nc1ncc(SCCN2CCCC2)s1)[C@]1(c2ccc(S(=O)(=O)C3CC3)cc2)C[C@@H]1C1CCCCC1,Potency,[1],inactive
CNC(=O)c1c(-c2ccc(F)cc2)oc2cc(N(CCO)S(C)(=O)=O)c(C3CC3)cc12,Potency,[1],inactive
same,Potency,[5],inactive
CC1CNc2c(cccc2S(=O)(=O)N[C@@H](CCCN=C(N)N)C(=O)N2CC[C@@H](C)C[C@@H]2C(=O)O)C1 (some centres not stated),Potency,[1],inactive
CC(NCCc1ccc(O)cc1)C(O)c1ccc(O)cc1 (configuration not stated),Potency,[1],inactive
CN1CCC[C@H]1CCO[C@](C)(c1ccccc1)c1ccc(Cl)cc1,Potency,[1],inactive
same,Potency,[6],inactive
C[C@H]1[C@H](O)O[C@@H]2O[C@@]3(C)CC[C@@H]4[C@H](C)CC[C@@H]1[C@@]24OO3,Potency,[1],inactive
same,Potency,[5],inactive
N#CC(c1ccnc(NCCc2cccnc2)n1)c1nc2ccccc2s1 (configuration not stated),Potency,[1],inactive
Cc1cnc(-c2cc(N3CCN(C(=O)CCS(C)(=O)=O)CC3)ncc2Cl)c(C)c1,Potency,[1],inactive
same,Potency,[5],inactive
CCC(=C(c1ccc(O)cc1)c1ccc(OCCNC)cc1)c1ccccc1,Potency,[1],inactive
C[C@]12CCC3=C4CCC(=O)C=C4CC[C@@H]3[C@H]1CC[C@@]2(O)CC#N,Potency,[1],inactive
OC[C@H]1O[C@@H](O[C@H]2[C@@H](O)[C@@](O)(CO)O[C@@H]2CO)[C@H](O)[C@@H](O)[C@@H]1O,Potency,[1],inactive
CCCCOCCOc1nc(-c2ccc(C(=O)O)c(F)c2)sc1C,Potency,[1],inactive
CC(C)=CCCC(C)=CCCC(C)=CCCC(C)=CCCC(C)=CCCC(C)=CCCC(C)=CCCC(C)=CCCC(C)=CCO,Potency,[1],inactive
same,Potency,[6],inactive
same,Potency,[7],inactive
same,max response,[8],2.98%
CON(C)C(=O)N1N=C(c2cc(F)ccc2F)S[C@]1(CCCN)c1ccccc1,Potency,[1],inactive
same,Potency,[5],inactive
CC(C)n1c(C=C[C@H](O)C[C@H](O)CC(=O)O)c(-c2ccc(F)cc2)c2ccccc21,Potency,[1],inactive
N#Cc1ccc(Oc2ccc3c(c2)COB3O)cc1,Potency,[1],inactive
CCN1C[C@H](C)n2c(c(O)c3c(=O)n(Cc4ccc(F)c(Cl)c4)nc(C(=O)NC)c32)C1=O,Potency,[1],inactive
CN(C(Cc1ccc(OS(=O)(=O)c2cccc3cnccc23)cc1)C(=O)N1CCN(c2ccccc2)CC1)S(=O)(=O)c1cccc2cnccc12 (configuration not stated),Potency,[1],inactive
same,Potency,[7],inactive
same,Potency,[5],11.9 µM (active)
Cc1nc2c([nH]1)CCN(C(=O)c1ccc(NC(=O)c3ccccc3-c3ccccc3)cc1)c1ccccc1-2,Potency,[1],inactive
O=C1C(CCC(O)c2ccc(F)cc2)C(c2ccc(O)cc2)N1c1ccc(F)cc1 (configuration not stated),Potency,[1],inactive
same,Potency,[5],inactive
CC(C)c1onc(-c2c(Cl)cccc2Cl)c1COc1ccc(C=Cc2cccc(C(=O)O)c2)c(Cl)c1,Potency,[1],inactive
same,Potency,[5],inactive
CN(C)N=Nc1nc[nH]c1C(N)=O,Potency,[1],inactive
CN(CC=CC#CC(C)(C)C)Cc1cccc2ccccc12,Potency,[1],inactive
same,Potency,[5],inactive
